Data: the supplement of paper PMC12636033
± gives the standard deviation of the averaged measurements. In all, about 33,000 sequences were measured (“E-score (rank enrichment, -0.5 to 0.5)”: median about -0.0075, highest 2% from about 0.23 on). This excerpt belongs to a sample that is enriched for the highest values.

What follows are sequences tested on WT Max(13-93) synthetic (M65Nle) (assay: PBM 8-mer E-score (E-score (rank enrichment, -0.5 to 0.5)); higher = stronger preferential binding).
Description: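 Protein binding microarray (universal PBM chip covering all 10-mers in fixed probe flanks) with chemically synthesized human Max(13-93) bHLH-LZ analogs (not full-length Max) bearing noncanonical residues (hArg, Tha, Aib, Nle at 65) and aromatic Cys staples. Read-out per 8-mer (and its reverse complement): E-score (rank-based enrichment, -0.5 to 0.5) and Z-score of median probe intensity.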

Row | Sequence | PBM 8-mer E-score
1 | GGACTGAC | -0.163 ± 0.079
2 | AACAGACT | 0.125 ± 0.061
3 | CTGTGCCC | -0.035 ± 0.08
4 | AAAATCAA | 0.0163 ± 0.098
5 | GAATTCTA | -0.07 ± 0.14
6 | ATGATAAG | 0.17 ± 0.054
7 | AAAACATG | 0.28 ± 0.024
8 | ATGCATTA | 0.265 ± 0.055
9 | GCGGGCCA | -0.176 ± 0.11
10 | CTGCACGC | 0.167 ± 0.037
11 | CAACGCAG | -0.158 ± 0.021
12 | GATCAAGA | -0.00477 ± 0.11
13 | AAAGTATA | 0.282 ± 0.045
14 | GGAGGGTA | 0.0987 ± 0.018
15 | ATATAATA | 0.256 ± 0.035
16 | CGCGACAC | 0.045 ± 0.063
17 | CTGTGAAA | 0.00343 ± 0.13
18 | ATGAATGG | 0.311 ± 0.023
19 | GTTTAAAC | 0.254 ± 0.0084
20 | AATGTAAA | 0.278 ± 0.0039
21 | GTATGAGA | 0.109 ± 0.033
22 | CTAAACAA | 0.0536 ± 0.046
23 | CCACGTGC | 0.488 ± 0.0054
24 | CGATTAGC | -0.18 ± 0.11
25 | ACATGCAA | 0.185 ± 0.073

Row | Sequence | PBM 8-mer E-score
26 | GAATGTAA | 0.163 ± 0.13
27 | ATACATTG | 0.168 ± 0.05
28 | TAGGTGCA | 0.0931 ± 0.075
29 | GATGCACA | -0.00554 ± 0.026
30 | CGGCAGTA | -0.142 ± 0.064
31 | CTCCAAAG | -0.102 ± 0.047
32 | ATATAAAA | 0.257 ± 0.14
33 | CCCGGGCA | -0.273 ± 0.045
34 | GGACATCC | -0.188 ± 0.068
35 | CCCCTCCC | 0.239 ± 0.16
36 | AAGTTAAT | 0.234 ± 0.036
37 | ACGTGGAG | 0.338 ± 0.049
38 | ATGAACCA | 0.145 ± 0.06
39 | ACAAGCCA | -0.0302 ± 0.081
40 | GGCATGTA | 0.135 ± 0.023
41 | CATGGTCC | 0.0038 ± 0.074
42 | CCACATGG | 0.366 ± 0.0054
43 | AGAGCACA | -0.0234 ± 0.086
44 | AACCACAG | -0.196 ± 0.12
45 | ACAACACC | 0.158 ± 0.0054
46 | AAGTCCGC | -0.204 ± 0.041
47 | TAAACACA | 0.182 ± 0.021
48 | ATAACATC | 0.187 ± 0.028
49 | AAATATAG | 0.238 ± 0.099
50 | ACAGCGTC | 0.0682 ± 0.028

Row | Sequence | PBM 8-mer E-score
51 | GTATATGA | 0.266 ± 0.019
52 | GACCATGA | -0.0818 ± 0.059
53 | CAACAACA | 0.237 ± 0.027
54 | CGATCGTC | -0.278 ± 0.042
55 | ACGACCAA | -0.0717 ± 0.22
56 | ATAAAAAT | 0.209 ± 0.032
57 | CCATGTCA | -0.0624 ± 0.05
58 | GCACGTGC | 0.489 ± 0.0044
59 | AAGCTCTG | -0.144 ± 0.028
60 | AAAATTTG | 0.027 ± 0.066
61 | TCAGTACA | -0.0447 ± 0.075
62 | CAACATAC | 0.112 ± 0.046
63 | TGCCGGAA | -0.154 ± 0.028
64 | CAAGTATA | 0.0775 ± 0.011
65 | CTTAAATA | 0.139 ± 0.023
66 | ATGCACGA | 0.172 ± 0.088
67 | GCCTCGAA | -0.199 ± 0.015
68 | TATTTGAA | 0.0846 ± 0.018
69 | CAAATGTG | 0.152 ± 0.026
70 | AGCATTAA | 0.173 ± 0.078
71 | GCATGCAA | 0.257 ± 0.029
72 | ATGACCTC | 0.0149 ± 0.085
73 | AAGCGTTG | -0.0943 ± 0.073
74 | AGATGCAA | 0.152 ± 0.13
75 | AAAAAACA | 0.158 ± 0.071

Row | Sequence | PBM 8-mer E-score
76 | ATATCATA | 0.184 ± 0.031
77 | TACACAAA | 0.0928 ± 0.018
78 | GCATTTTA | 0.16 ± 0.072
79 | ACACGCAT | 0.159 ± 0.043
80 | AAGACGGA | -0.127 ± 0.033
81 | CTGCTTTA | 0.169 ± 0.061
82 | CAACATGG | 0.171 ± 0.018
83 | ACCCACGC | 0.113 ± 0.11
84 | ACGCTACA | 0.275 ± 0.013
85 | CAAACACA | 0.2434 ± 0.00028
86 | CATAATAA | 0.114 ± 0.18
87 | ATGCACGC | 0.26 ± 0.026
88 | ATGGTCCA | -0.0964 ± 0.052
89 | CATTATCG | -0.0926 ± 0.0027
90 | AATATAAA | 0.26 ± 0.1
91 | AATGTGCC | -0.0182 ± 0.064
92 | CCGTGCAA | -0.0752 ± 0.025
93 | GATAAAAC | 0.141 ± 0.1
94 | CATGTAGA | 0.193 ± 0.018
95 | ATTCTAAG | 0.0595 ± 0.006
96 | CCCGTGTC | 0.0152 ± 0.049
97 | CCACGTTA | 0.3 ± 0.019
98 | ATAAAAAA | 0.19 ± 0.044
99 | AATAATGG | 0.044 ± 0.046
100 | ATGCATGA | 0.244 ± 0.02

Row | Sequence | PBM 8-mer E-score
101 | ACATGAAT | 0.245 ± 0.071
102 | ATATGATA | 0.302 ± 0.013
103 | CAATAATC | 0.00647 ± 0.1
104 | GTGTGAAA | 0.1684 ± 0.00099
105 | CAGTAACG | -0.0368 ± 0.021
106 | CTGCATTA | 0.0253 ± 0.0015
107 | GCGGCCGA | -0.21 ± 0.09
108 | AAGAACAC | 0.156 ± 0.11
109 | ATAAAGTA | 0.18 ± 0.043
110 | GATGAATC | -0.0452 ± 0.013
111 | GAATATAA | 0.179 ± 0.022
112 | CTTGCCCC | -0.0869 ± 0.1
113 | AACTCCGG | -0.0587 ± 0.069
114 | CATGTTGG | 0.156 ± 0.063
115 | AATTGGCA | 0.139 ± 0.04
116 | AGTTATTA | 0.245 ± 0.038
117 | TGCGTACA | 0.188 ± 0.13
118 | AATAATTC | 0.0855 ± 0.084
119 | TCTAATAA | 0.272 ± 0.069
120 | ACTGCGCT | 0.0213 ± 0.097
121 | AGTGGTGC | -0.0756 ± 0.066
122 | GTTAACAA | 0.138 ± 0.024
123 | TAGTGCAA | 0.023 ± 0.006
124 | ATATGACC | -0.0408 ± 0.015
125 | ACATGAGA | 0.146 ± 0.056

Row | Sequence | PBM 8-mer E-score
126 | ACATAACA | 0.215 ± 0.0054
127 | CAATCACA | 0.247 ± 0.019
128 | GTGATAAA | 0.143 ± 0.05
129 | AGTAGACC | -0.143 ± 0.07
130 | ACACTAGG | -0.0884 ± 0.012
131 | AACGCTCG | -0.131 ± 0.017
132 | AGCACATA | 0.0511 ± 0.0046
133 | AAGCATGC | 0.312 ± 0.066
134 | ACACGACT | 0.123 ± 0.049
135 | CGATTTCC | -0.13 ± 0.008
136 | AACCCGCC | -0.0368 ± 0.068
137 | CCGACTCA | -0.185 ± 0.0089
138 | ACGCGGAC | 0.112 ± 0.0026
139 | AACACATA | 0.263 ± 0.084
140 | ATCACACC | 0.0527 ± 0.072
141 | AGTTTAAA | 0.164 ± 0.0074
142 | ACATGAAC | 0.0506 ± 0.02
143 | CATACACA | 0.228 ± 0.099
144 | CCAAAAAA | 0.171 ± 0.017
145 | CACGTGCC | 0.472 ± 0.0067
146 | CCATATAA | 0.174 ± 0.02
147 | GTGATTTA | 0.27 ± 0.0069
148 | AACTTGCA | 0.193 ± 0.046
149 | ATAACAAG | 0.223 ± 0.0096
150 | AACGCATG | 0.305 ± 0.042

Row | Sequence | PBM 8-mer E-score
151 | CCTAAGCC | -0.125 ± 0.096
152 | CCAGGACC | -0.162 ± 0.086
153 | ATGTGTAC | 0.184 ± 0.011
154 | CACCGCGA | -0.226 ± 0.025
155 | CCGTGGCC | -0.112 ± 0.013
156 | AGCGTGTA | 0.11 ± 0.018
157 | CAATGACA | 0.184 ± 0.075
158 | ATGTTTAC | 0.243 ± 0.0084
159 | AGGGTGTG | 0.0713 ± 0.066
160 | CTGTATGA | 0.012 ± 0.079
161 | CTATATCC | 0.135 ± 0.012
162 | AGGAAAAT | 0.102 ± 0.051
163 | TGACGCCA | -0.0607 ± 0.033
164 | ACATACAC | 0.139 ± 0.048
165 | CTATGGTA | 0.0296 ± 0.11
166 | CCAGGTAG | -0.0484 ± 0.088
167 | CCGACGTA | -0.103 ± 0.022
168 | CCCCTCCG | 0.044 ± 0.086
169 | GCATCAAA | 0.0826 ± 0.0033
170 | CCATCACC | 0.144 ± 0.01
171 | GCGACGAC | -0.0631 ± 0.081
172 | TAATCGAA | 0.0693 ± 0.0042
173 | CAGCATAC | 0.0204 ± 0.073
